The values that follow come from PubChem BioAssay (NCATS).

“And” between values parts separate entries of the source, which are not always exact repeats. Equal values may be shown once. Inconclusive results are not listed. The source made the active and inactive calls. Unless noted, calls follow the shape of the dose curve; as a rule, active = well fitted activation curve with a large enough effect; inconclusive = small, poorly fitted or top-dose-only effect; inactive = no such curve, though single readings can be large or run the other way.
Potency is read from the fitted curve at half-maximal effect.

Chain of Cellular tumor antigen p53 (Homo sapiens) (P04637 whole entry, looked up): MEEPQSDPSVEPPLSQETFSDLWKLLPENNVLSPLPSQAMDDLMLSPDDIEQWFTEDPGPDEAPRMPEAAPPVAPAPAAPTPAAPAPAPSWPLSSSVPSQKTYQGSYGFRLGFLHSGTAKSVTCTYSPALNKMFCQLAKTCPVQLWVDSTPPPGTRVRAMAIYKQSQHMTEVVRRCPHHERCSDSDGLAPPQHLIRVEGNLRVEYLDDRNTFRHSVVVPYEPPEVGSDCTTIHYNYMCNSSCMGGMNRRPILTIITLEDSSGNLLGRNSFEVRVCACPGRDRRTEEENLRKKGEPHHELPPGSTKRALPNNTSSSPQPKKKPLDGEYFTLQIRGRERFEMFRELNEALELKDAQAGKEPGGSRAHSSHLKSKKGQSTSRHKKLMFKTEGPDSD

One experiment has as its target Cellular tumor antigen p53 (Homo sapiens) (UniProt P04637). The experiment in a line: Primary qHTS for small molecule compounds that upregulate eGFP-tagged delta133p53alpha (in N-terminal) cells. (AID 2060322). Also: nearly all actives have a fitted effect of over 75% in size.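 As to activation: 0% = DMSO vehicle and 100% = reference activator.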 The conditions noted are these: NCI-H358 eGFP-delta133p53alpha fluorescence, 24 h; activation: hits give high values. The essentials:
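NCI-H358 cells pre-induced 24 h with 10 ng/ml doxycycline to express N-terminal eGFP-delta133p53alpha, then dosed 24 h at 37C without doxycycline; fixed, Hoechst-stained, GFP intensity by laser scanning cytometry, normalized to DMSO (0%) and 57.5 uM 5-azacytidine (100%).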
Background: qHTS replaces the single test concentration by a dilution series.
For `COc1ccc(-c2c(-c3cc(C(=O)O)ccn3)ncn2C)cc1`, the activation was -2.33% (inactive).

`Oc1ccc(Nc2nc(-c3ccc(Cl)cc3)cs2)cc1`: the activation is 24.1% (inactive).

With `COC(=O)C1=CO[C@@H](O[C@@H]2O[C@H](COC(=O)/C=C/c3cc(OC)c(O)c(OC)c3)[C@@H](O)[C@H](O)[C@H]2O)[C@@H]2C(CO)=CC[C@H]12`, the activation was -16.8% (inactive).

For `OC[C@H]1O[C@@H](OC(CCCCc2ccc(O)cc2)CCc2ccc(O)cc2)[C@H](O)[C@@H](O)[C@@H]1O` (some centres undefined), the activation was -9.92% (inactive).

Take `COCC(=O)NC/C=C/c1ccc2ncnc(Nc3ccc(Oc4ccc(C)nc4)c(C)c3)c2c1`: the activation was 0% (inactive).

`OC/C=C/C=C/[C@H]1Cc2cc(O)cc(O)c2O1`: the activation was 0.893% (inactive).

As to `CCN(Cc1cc(Nc2nc(C)cn3c(-c4cn[nH]c4)cnc23)sn1)C(C)(C)CO`, the Potency is 16.9 µM (active).

Take `COc1cc2ncc(-c3ccccc3)nc2cc1OC`: the activation was -16.1% (inactive).

As for `CN(C)c1cccc(Oc2cnc(Nc3cccc(O)c3)nc2)c1`, the activation was 2.86% (inactive).

In the case of `OC[C@@]1(O)CO[C@@H](OC[C@H]2O[C@@H](Oc3c[nH]c4ccccc34)[C@H](O)[C@@H](O)[C@@H]2O)[C@@H]1O`, the activation was -5.34% (inactive).

Regarding `C[C@@H]1O[C@@H](O[C@H]2[C@H](O[C@H]3CO[C@@H](O[C@H]4CC[C@@]5(C)C(CC[C@]6(C)C5CC[C@]57OC[C@@]8(CC[C@](C)(CO)CC85)[C@H](O)C[C@]76C)C4(C)C)[C@H](O[C@@H]4O[C@H](CO)[C@@H](O)[C@H](O)[C@H]4O)[C@H]3O)O[C@H](CO)[C@@H](O)[C@@H]2O)[C@H](O)[C@H](O)[C@H]1O` (some centres undefined), the activation was -4.58% (inactive).

Turning to `C/C=C/C=C/c1cc2c(C=O)c(O)c(CC=C(C)C)cc2o1`, the Potency is 26.9 µM (active).

On to `C=C1C(=O)OC2C1CCC(=C)C1CC(OC(C)=O)C(=C)C12` (centres undefined), for which the Potency was 16.9 µM (active).

On to `CC1=CC(=O)C(=C(C)C)CC2C(C)(O)CCC12O` (centres undefined), for which the activation is -8.93% (inactive).

For the molecule `O=C(O)c1cc(O[C@@H]2O[C@H](CO[C@@H]3OC[C@@H](O)[C@H](O)[C@H]3O)[C@@H](O)[C@H](O)[C@H]2O)c2ccccc2c1O`, the activation is 9.92% (inactive).

`O=C(NCC(=O)N1CCCC1)Nc1ccc2ccccc2c1`: the activation is -2.86% (inactive).

Take `O=c1nc(-c2ccccn2)sc2ccccc12`: the activation was -10.5% (inactive).

`CC1=C2CC3C(CCC3(C)O)C(C)(O)CC2OC1=O` (centres undefined): the activation is -2.68% (inactive).

With `CC1(C)O[C@@]2(C)CC[C@@H]1C[C@@H]2OC1OC(CO)C(O)C(O)C1O` (some centres undefined), the activation was -6.11% (inactive).

`Cc1[nH]c(/C=C2\C(=O)Nc3cc(-c4ccccc4)ccc32)c(C)c1CCC(=O)O`: the activation was -26.3% (inactive).

Consider `O=C(OC1C=C(CO)C2C(OC3OC(CO)C(O)C(O)C3O)OC=CC12O)c1ccc(O)cc1` (centres undefined), for which the activation is 12.2% (inactive).

As for `COc1ccc(-c2ccn(CC[C@](C)(C(=O)NO)S(C)(=O)=O)c(=O)c2)c(F)c1`, the activation was -16.3% (inactive).

As for `O=C(/C=C/c1ccc(O)c(O)c1)O[C@H]1[C@H](OC2CCCCC2O)O[C@H](CO)[C@@H](O)[C@@H]1O` (some centres undefined), the activation is 5.36% (inactive).

As for `Cc1ccc(CN2CCNCC2)cc1NC(=O)CNc1ccc(F)c(F)c1`, the activation is -12.8% (inactive) and -5.25% (inactive).

Consider `Cn1cc(-c2ccncc2)c(-c2ccc(OCc3ccc4ccccc4n3)cc2)n1`, for which the activation was -22.8% (inactive) and -12.9% (inactive).

Regarding `CC(C)=C1CC2C(CCC2(C)O)C(C)(O)CC1=O` (centres undefined), the activation was 1.79% (inactive).

Turning to `COc1cc([C@H]2c3cc(O)c(OC)cc3C[C@@H](CO[C@@H]3O[C@H](CO)[C@@H](O)[C@H](O)[C@H]3O)[C@@H]2CO)ccc1O`, the activation is 9.82% (inactive).

As to `C=C1C(O)CCC2(C)CC3(OC)OC(=O)C(C)=C3CC12` (centres undefined), the activation is -6.87% (inactive).

`C=C1C(=O)OC2CC(C)=C(C(C)CCCO)C(O)C12` (centres undefined): the activation was 7.14% (inactive).

As to `OC[C@H]1O[C@@H](O[C@H]2[C@H](O)[C@@H](CO)O[C@@H](OCc3ccccc3)[C@@H]2O[C@@H]2OC[C@](O)(CO)[C@H]2O)[C@H](O)[C@@H](O)[C@@H]1O`, the activation was -11.5% (inactive).

In a further experiment the target is Aldehyde dehydrogenase, mitochondrial (Homo sapiens) (UniProt P05091). The experiment in a line: qHTS for Inhibitors of the Aldehyde Dehydrogenase Family (ALDH2) Confirmatory screens (AID 2061303; active = well fitted inhibition curve with a large enough effect; title and protocol of this record describe different tests; also: nearly all actives have a fitted effect of over 45% in size; as to activity change, negative = inhibition: % is scaled to controls: 0 for no effect and ±100 for the full control effect). The conditions noted are these: ALDH inhibition qHTS; series mostly up to 45.4 µM; activity change, negative = inhibition: at the top concentration.
Take `C=C[C@H]1[C@H](O[C@@H]2O[C@H](CO)[C@@H](O)[C@H](O)[C@H]2O)OC=C(C(=O)OC)[C@H]1CCOC(=O)c1cc(O)c(O)c(O)c1`: the “activity change, negative = inhibition” value is -10.7% [at 25.8 µM] (inactive).

Take `COc1cc(C2Oc3c(OC)cc(CCCO[C@@H]4O[C@H](CO)[C@@H](O)[C@H](O)[C@H]4O)cc3C2CO)ccc1O` (some centres undefined): the “activity change, negative = inhibition” value is -1.83% [at 25.8 µM] (inactive).

On to `Cn1cc(-c2ccc3ncc(Cc4ccc5ncccc5c4)n3n2)cn1`, for which the “activity change, negative = inhibition” value was -5.76% (inactive).

As for `Cc1ccc(NC(=O)N2CCN(c3nc(N)nc4sc(-c5cccnc5)nc34)CC2)cc1`, the Potency is 0.0355 µM (active).

With `C=CC(=O)Nc1cccc(Nc2nc(Nc3ccc(Oc4ccnc(C(=O)NC)c4)cc3)ncc2F)c1`, the “activity change, negative = inhibition” value was 0.738% (inactive).

Consider `OCC(O)C(c1c[nH]c2ccccc12)c1c[nH]c2ccccc12` (centres undefined), for which the “activity change, negative = inhibition” value is -17.5% (inactive).

For `COc1ccc(-c2c(-c3cc(C(=O)O)ccn3)ncn2C)cc1`, the “activity change, negative = inhibition” value is -8.99% (inactive).

With `Oc1ccc(Nc2nc(-c3ccc(Cl)cc3)cs2)cc1`, the “activity change, negative = inhibition” value is 1.86% (inactive).

For `OC/C=C/C=C/[C@H]1Cc2cc(O)cc(O)c2O1`, the “activity change, negative = inhibition” value is -12.3% (inactive).

For `COc1cc2ncc(-c3ccccc3)nc2cc1OC`, the “activity change, negative = inhibition” value was -37.4% (inactive).

For `CN(C)c1cccc(Oc2cnc(Nc3cccc(O)c3)nc2)c1`, the “activity change, negative = inhibition” value is -2.43% (inactive).

As for `OC[C@@]1(O)CO[C@@H](OC[C@H]2O[C@@H](Oc3c[nH]c4ccccc34)[C@H](O)[C@@H](O)[C@@H]2O)[C@@H]1O`, the “activity change, negative = inhibition” value was 1.61% [at 25.8 µM] (inactive).

Consider `C[C@@H]1O[C@@H](O[C@H]2[C@H](O[C@H]3CO[C@@H](O[C@H]4CC[C@@]5(C)C(CC[C@]6(C)C5CC[C@]57OC[C@@]8(CC[C@](C)(CO)CC85)[C@H](O)C[C@]76C)C4(C)C)[C@H](O[C@@H]4O[C@H](CO)[C@@H](O)[C@H](O)[C@H]4O)[C@H]3O)O[C@H](CO)[C@@H](O)[C@@H]2O)[C@H](O)[C@H](O)[C@H]1O` (some centres undefined), for which the activity change, negative = inhibition is -29.1% [at 10 µM] (inactive).

For `C/C=C/C=C/c1cc2c(C=O)c(O)c(CC=C(C)C)cc2o1`, the Potency was 11.3 µM (active).

For the molecule `C=C1C(=O)OC2C1CCC(=C)C1CC(OC(C)=O)C(=C)C12` (centres undefined), the “activity change, negative = inhibition” value is -11.8% (inactive).

Regarding `CC1=CC(=O)C(=C(C)C)CC2C(C)(O)CCC12O` (centres undefined), the “activity change, negative = inhibition” value was -0.487% (inactive).

In the case of `O=C(O)c1cc(O[C@@H]2O[C@H](CO[C@@H]3OC[C@@H](O)[C@H](O)[C@H]3O)[C@@H](O)[C@H](O)[C@H]2O)c2ccccc2c1O`, the “activity change, negative = inhibition” value was -5.42% [at 25.8 µM] (inactive).

Consider `O=c1nc(-c2ccccn2)sc2ccccc12`, for which the “activity change, negative = inhibition” value was -9.27% (inactive).

For `CC1=C2CC3C(CCC3(C)O)C(C)(O)CC2OC1=O` (centres undefined), the “activity change, negative = inhibition” value was -4.93% (inactive).

Turning to `CC1(C)O[C@@]2(C)CC[C@@H]1C[C@@H]2OC1OC(CO)C(O)C(O)C1O` (some centres undefined), the “activity change, negative = inhibition” value was 0% [at 25.8 µM] (inactive).

For `Cc1[nH]c(/C=C2\C(=O)Nc3cc(-c4ccccc4)ccc32)c(C)c1CCC(=O)O`, the “activity change, negative = inhibition” value is -19.3% (inactive).

In the case of `O=C(OC1C=C(CO)C2C(OC3OC(CO)C(O)C(O)C3O)OC=CC12O)c1ccc(O)cc1` (centres undefined), the “activity change, negative = inhibition” value was 0% [at 25.8 µM] (inactive).

On to `COc1ccc(-c2ccn(CC[C@](C)(C(=O)NO)S(C)(=O)=O)c(=O)c2)c(F)c1`, for which the Potency was 7.94 µM (active).

As for `Cc1ccc(CN2CCNCC2)cc1NC(=O)CNc1ccc(F)c(F)c1`, the “activity change, negative = inhibition” value is -18.8% (inactive).

Turning to `Cn1cc(-c2ccncc2)c(-c2ccc(OCc3ccc4ccccc4n3)cc2)n1`, the “activity change, negative = inhibition” value is -19.1% (inactive).

Take `CC(C)=C1CC2C(CCC2(C)O)C(C)(O)CC1=O` (centres undefined): the “activity change, negative = inhibition” value is -7.71% (inactive).

Consider `COc1cc([C@H]2c3cc(O)c(OC)cc3C[C@@H](CO[C@@H]3O[C@H](CO)[C@@H](O)[C@H](O)[C@H]3O)[C@@H]2CO)ccc1O`, for which the “activity change, negative = inhibition” value was -18% [at 25.8 µM] (inactive).

With `C=C1C(O)CCC2(C)CC3(OC)OC(=O)C(C)=C3CC12` (centres undefined), the “activity change, negative = inhibition” value was -19.1% (inactive).

Take `C=C1C(=O)OC2CC(C)=C(C(C)CCCO)C(O)C12` (centres undefined): the “activity change, negative = inhibition” value was -18.7% (inactive).
